An excerpt weighted towards active compounds, which were near 4.3% of everything screened.
NadD block: inhibitors of S. aureus NadD, primary screen, biochemical, colorimetric, uHTS; Nicotinate-nucleotide adenylyltransferase NadD (Staphylococcus aureus N315); inhibition, % at 20 µM; purified NadD enzyme, colorimetric absorbance read-out; 360,000 tested, 0.78% active; in the data active = inhibition above about 26%
GRIN3A LBD mod: binders of NR3A ligand-binding domain, primary screen, biophysical, differential scanning fluorimetry, uHTS; Glutamate receptor ionotropic, NMDA 3A (GRIN3A) ligand-binding domain; NR3A LBD differential scanning fluorimetry, Tm shift; 0% = protein alone, 100% = glycine-bound protein; Tm shift relative to glycine control, % at 25 µM; 340,000 tested, 2.5% active; AID 1259313, 2017;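 active = melting temperature shift of at least 10% of the positive control shift, at one fixed dose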
rCAG RNA binder: binders of r(CAG) RNA repeats, primary screen, biochemical, fluorescence; 370,000 tested, 1.3% active; r(CAG) RNA repeat, TO-PRO-1 dye displacement fluorescence; AID 651821, 2012; inhibition, % at 3 µM;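 active = inhibition above the plate cutoff, the mean of all test compounds on that plate plus 3 SD, cut at about 35% in these data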;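 also: higher means more dye released from RNA so lower well fluorescence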
FAS TE block: FAS thioesterase domain inhibitors, primary screen, biochemical, fluorescence intensity, uHTS; recombinant FAS-TE, OMFH fluorogenic substrate, fluorescence endpoint; inhibition, % at 15 µM; 360,000 tested, 0.67% active;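 active = compounds whose normalised, plate-corrected inhibition of enzyme fluorescence in the single-dose primary screen is 50% or more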
rCAG bind conf: small molecules binding CAG repeat RNA – biochemical, fluorescence, confirmation | shares compounds with rCAG RNA binder | r(CAG) RNA repeat, TO-PRO-1 dye displacement fluorescence | inhibition, % at 3 µM | 4,300 tested, 70% active | AID 652065, 2013;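 active = inhibition above a per-plate cutoff, the mean inhibition of sample wells plus 3 SD, cut at about 35% in these data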;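 also: loss of TO-PRO-1 fluorescence as compound displaces dye from 1x1 AA loop RNA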
DNA CAG counter: displacement of TO-PRO-1 from CAG DNA duplex, counter-screen for rCAG RNA repeat binder project, biochemical, fluorescence, TO-PRO-1 dye, d(CAG) DNA oligo. shares compounds with rCAG RNA binder. d(CAG) DNA oligo TO-PRO-1 dye displacement. inhibition, % at 3 µM. 4,300 tested, 94% active;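 active = inhibition above its plate's cutoff, the mean test-well inhibition plus 3 SD, cut at about 4.8% in these data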;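 also: hits displace the dye from DNA and so lower well fluorescence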
A number is an active result; n = inactive; x = not tested or not shown.

SMILES | NadD block | GRIN3A LBD mod | rCAG RNA binder | FAS TE block | rCAG bind conf | DNA CAG counter
COc1ccc(NC(=O)c2cccc3c(Br)cccc23)cc1 | n | n | n | n | x | x
CCOC(=O)c1[nH]c2ccc(C)cc2c1NC(=O)CN1CCCCC1 | n | n | n | n | x | x
O=C(O)C(Cc1ccccc1)N1C(=O)/C(=C/c2cccs2)SC1=S (configuration not stated) | n | n | 67 | n | 49 | 18
O=C(CCc1ccccc1)Nc1cc2c3c(c1)CCC(=O)N3CCC2 | n | n | 41.6 | n | n | n
Cc1ccc(CC#N)c(-c2c(CC#N)ccc(C)c2C)c1C | n | x | n | n | x | x
COc1cc(/C=C/C(=O)O)ccc1OS(=O)(=O)c1c(C)cc(C)cc1C | n | n | 36.5 | n | n | 9.4
N#C/C(=C\c1ccc(OCc2ccccc2)cc1)C(=O)Nc1nc2c(s1)CCN(Cc1ccccc1)C2 | n | n | n | n | x | x
COC(=O)[C@@H](N[C@H](/C=C/c1ccccc1)[C@@H](O)Cc1ccccc1)c1ccccc1 | x | x | n | x | x | x
CCOc1ccc(NC(=O)c2cc(-c3ccc(Cl)cc3)nc3ccccc23)cc1 | x | x | n | x | x | x
C/C(=N\NC(=O)c1ccc(Cl)c(S(=O)(=O)Nc2ccccc2Cl)c1)c1ccncc1 | n | n | 50.9 | n | 40.5 | 10.8
O=C(NC(=S)Nc1ccccn1)c1ccccc1 | n | n | n | n | x | x
Cc1cc(NS(=O)(=O)c2ccc(NC(=S)NC(=O)c3ccc(C(C)(C)C)cc3)cc2)no1 | n | n | n | n | x | x
COc1ccc(C(=NNc2ccccc2C(=O)O)c2ccc(OC)cc2)cc1 | n | n | 83 | n | 66 | 26
COc1cc(-c2cc(C(=O)Nc3cc(S(=O)(=O)N4CCOCC4)ccc3C)c3ccccc3n2)cc(OC)c1OC | n | n | n | n | x | x
O=C(COC(=O)/C=C/c1cccs1)Nc1nc(-c2ccccc2)cs1 | n | n | n | n | x | x
CCc1ccc(-c2cc(N)n(-c3ccccc3)n2)cc1 | n | n | n | n | x | x
C=C1C(=O)[C@]23C[C@H]1CC[C@H]2[C@]1(C)CCC[C@@](C)(C(=O)OC)[C@H]1C[C@@H]3O | x | x | n | x | x | x
Cc1ccc(C)n1/N=C1/NC(=O)CS1 | n | n | 36.1 | n | n | 9.9
O=C(O)c1ccc(Cl)cc1Nc1nc2cc(Cl)ccc2o1 | n | 14 | 73 | n | 84 | 62
CCCSc1nc2sc3c(c2c(=O)[nH]1)CCN(Cc1ccccc1)C3 | n | n | x | n | x | x
O=C1/C(=C/C=C/c2ccco2)SC(=S)N1c1ccc(O)cc1 | n | n | 74.0 | n | 76.8 | 46.3
CCCCNC(=O)C[C@H]1C[C@@]2(C(=O)OC)C(=C[C@H](COCc3ccccc3)O[C@@H]2C)N(CCC2=CCCCC2)C1=O | x | x | n | x | x | x
COc1ccc(N=C2SC(C(=O)Nc3ccc(C(=O)O)cc3)CC(=O)N2Cc2cccs2)cc1 (configuration not stated) | n | n | 61.4 | n | 60.1 | 20.3
COc1ccc(Cc2nnc(NS(=O)(=O)c3ccc(Cl)cc3)s2)cc1OC | n | n | 48.6 | n | 53.1 | 15.7
CC1(C(=O)NS(=O)(=O)Cc2cccc(Cl)c2)CCN1C(=O)C1(c2ccc(Cl)cc2)CC1 (configuration not stated) | n | x | 54 | n | 45 | 11
SMILES | NadD block | GRIN3A LBD mod | rCAG RNA binder | FAS TE block | rCAG bind conf | DNA CAG counter
C/C(=N\NC(=O)c1cccc(S(=O)(=O)Nc2ccccc2Cl)c1)c1ccco1 | n | n | 47.8 | n | n | 6.8
CCOC(=O)c1sc(=S)n(-c2ccccc2)c1C | n | n | n | n | x | x
Cc1ccc(NC(=O)OC2CC3CC2[C@H]2CCCCN2C3)cc1C (some centres not stated) | x | x | n | x | x | x
O=C(NNC(=S)NC1CCCCC1)c1cccc(S(=O)(=O)Nc2ccccc2Cl)c1 | n | n | 56 | n | 51 | 19
O=C1OCCN1C(=O)[C@H]1[C@H](c2ccc(Cl)cc2)C(c2ccccc2)=NN1c1ccccc1 | n | n | n | n | x | x
O=C(Nc1ccccc1)OC1CC2CC1[C@H]1CCCCN1[C@H]2Cc1ccccc1 (some centres not stated) | x | x | n | x | x | x
O=c1cc(-c2ccc(O)c(O)c2)oc2ccc3ccccc3c12 | n | 25 | 41 | n | 59 | 28
Cc1ccc(S(=O)(=O)Nc2cc(C(=O)O)ccc2N2CCC(C)CC2)cc1C | x | x | 42 | x | 41 | 11
CC(C)(c1ccccc1)c1ccc(OCc2ccc(C(=O)O)o2)cc1 | n | n | 38.6 | n | n | n
CCOc1ccc2nc(N(CCCN(C)C)C(=O)c3ccc4c(c3)CCCC4)sc2c1 | n | n | n | n | x | x
O=C(O)/C(=C\c1ccc2ccccc2c1)c1cccc2ccccc12 | n | n | 57.8 | n | 52.3 | 17.4
N[C@H](C(=O)N[C@@H](Cc1ccccc1)C(=O)N1CCC2CCN(S(=O)(=O)c3ccccc3)CC21)c1ccccc1 (some centres not stated) | x | x | n | x | x | x
CCOC(=O)c1ccc(NC(=O)c2cc(S(=O)(=O)N3CCOCC3)ccc2O)cc1 | n | n | 49 | n | 40 | 9.2
O=C1C(Cl)=C(NS(=O)(=O)c2ccc([N+](=O)[O-])cc2)C(=O)c2ccccc21 | n | n | 38 | n | n | 5.3
CC(=O)N1CCCN(C(=O)C2CCN(c3ncnc4c3sc3cccc(F)c34)CC2)CC1 | x | x | n | x | x | x
O=C(CCc1ccccc1)Nc1cc(NC(=O)CCc2ccccc2)cc(C(=O)O)c1 | n | 17.0 | 40.3 | n | n | n
Clc1cccc(Cc2c(-c3cccc(Br)c3)nc3ccc(Cl)cn23)c1 | n | x | 44.7 | n | n | 9.9
Cc1ccc(Cn2c(=O)n(Cc3ccc(C(=O)NCC4COC4)cc3)c(=O)c3ccccc32)cc1 | x | x | n | x | x | x
CC(COc1cccc([N+](=O)[O-])c1)CN1CCC(C(O)(c2ccccc2)c2ccccc2)CC1 (configuration not stated) | x | x | n | x | x | x
COC(=O)[C@]12C[C@H](CC(=O)NCC34CC5CC(CC(C5)C3)C4)C(=O)N(Cc3ccco3)C1=C[C@H](COCc1ccccc1)O[C@@H]2C | x | x | n | x | x | x
COc1cccc(/C=C(/C#N)c2ccc(F)cc2)c1OCc1cccc(C(=O)O)c1 | n | n | 51.1 | n | 49.4 | 15.1
